Source: PubChem (several laboratories)
CYP2C19 act: cytochrome P450 2C19 (human) activation | P33261 | recombinant CYP2C19, luciferin-H EGE luminescence; hits give high values; 0 = fully inhibited enzyme, 1 = untreated enzyme | activation factor at 5 µM | 96,000 tested, under 10 active | AID 1025;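 active means activation factor of at least 2 at 5 µM in the primary screen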;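 further: 0 = wells with 2.5 mM tranylcypromine and 1 = vehicle-only wells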
Target sequence (P33261 whole entry, looked up): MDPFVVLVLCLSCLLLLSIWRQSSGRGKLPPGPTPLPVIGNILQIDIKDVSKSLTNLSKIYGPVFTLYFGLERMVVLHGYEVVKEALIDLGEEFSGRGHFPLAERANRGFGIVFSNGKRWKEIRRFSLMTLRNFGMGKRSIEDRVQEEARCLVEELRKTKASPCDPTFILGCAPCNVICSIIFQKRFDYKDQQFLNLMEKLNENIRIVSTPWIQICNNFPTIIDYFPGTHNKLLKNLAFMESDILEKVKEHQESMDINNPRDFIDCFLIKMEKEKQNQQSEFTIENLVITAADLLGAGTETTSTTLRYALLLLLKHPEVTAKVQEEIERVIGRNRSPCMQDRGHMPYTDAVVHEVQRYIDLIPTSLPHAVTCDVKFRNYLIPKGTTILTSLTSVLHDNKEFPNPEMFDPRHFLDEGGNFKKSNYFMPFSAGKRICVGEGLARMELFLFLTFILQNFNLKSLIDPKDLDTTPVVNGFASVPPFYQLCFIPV
CYP2C9 inhib: human CYP2C9 inhibition | 20% of 96,000 active | inhibition, % at 5 µM | CYP2C9 Supersomes, luciferin-H conversion, luminescence | AID 777;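 active means blocking of liver enzyme CYP2C9 beyond about 50% at 5 µM, limit read from the data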
MRP-1 activ: MRP-1 activation | H69AR cells + doxorubicin, viability rescue, CellTiter-Glo | viability increase, % at 10 µM | 0.61% of 140,000 active | AID 799;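 active means viability gain under doxorubicin at or above a set limit, the compound median plus 3 SD, cut at about 4.7% in these data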;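 further: MRP-1 overexpressing cells given doxorubicin 25 µM after compound pretreatment; 18-22 h compound pretreatment then 72 h with doxorubicin before readout; 0% = doxorubicin-only wells and 100% = vehicle-treated cells without doxorubicin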
CYP2C19 inhib: inhibitors of human CYP2C19; P33261; CYP2C19 Supersomes, luciferin-H EGE luminescence, 30 min; inhibition, % at 5 µM; 21% of 96,000 active; AID 778;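 active means CYP2C19 inhibition above a set limit at 5 µM in the primary screen, cut at about 50% in these data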;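 further: plate controls were negative control wells for no effect and 2.5 mM tranylcypromine positive control for full effect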
MRP reversal: MRP-mediated drug resistance reversal; H69AR cells + 2 uM doxorubicin, CellTiter-Glo, 72 h; differential viability (reversal), % at 10 µM; 0.04% of 85,000 active; AID 602;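 active means viability drop by adding the cancer drug above about 55%, with treated viability meeting a 40% cutoff, limit read from the data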;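 further: viability without doxorubicin minus viability with 2 µM doxorubicin for each compound; larger differential means the compound sensitizes cells more to doxorubicin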
CYP2C9 act: increases human cytochrome P450 2C9 activity. P11712. recombinant CYP2C9, luciferin-H conversion, luminescence; hits give high values; factor 1 = untreated enzyme, 0 = blocked. activation factor at 5 µM. 1.4% of 96,000 active;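 active means activation factor of 2 or more for CYP2C9 at a 5 µM dose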;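 further: 0 = sulfaphenazole-blocked wells and 1 = vehicle-only wells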
* marks the source's active call; other numbers are inactive results. The list is not random: actives were taken first. Their share in the collection is about 21%.

For O=C(c1cc2ccccc2o1)c1cccs1 the results were CYP2C19 act 0.5, CYP2C9 inhib 51*, MRP-1 activ -1, CYP2C19 inhib 49, MRP reversal -4 and CYP2C9 act 0.5.
Screening Cc1cccc(NC(=S)NC(NC(=O)OCc2ccccc2)C(Cl)(Cl)Cl)c1 (centres undefined) returned CYP2C19 act 0.2, CYP2C9 inhib 76*, MRP-1 activ -2, CYP2C19 inhib 77* and CYP2C9 act 0.2.
For C=CCN1C(=O)NC(c2ccccc2)(C(F)(F)F)S/C1=C(\C#N)c1nnc(N2CCOCC2)n1-c1ccccc1 (centres undefined) the results were MRP-1 activ -4.
O=S(=O)(NC1CCCCCC1)c1cccc2cccnc12 was read as CYP2C19 act 0.5, CYP2C9 inhib 32, MRP-1 activ -1, CYP2C19 inhib 47, MRP reversal 2 and CYP2C9 act 0.7.
Screening Cc1ccnc(NCn2nnc3ccccc32)c1 returned CYP2C19 act 1.1, CYP2C9 inhib -3, MRP-1 activ -2, CYP2C19 inhib -6 and CYP2C9 act 1.
For O=C(CSc1nnc2ccccn12)Nc1cccc(S(=O)(=O)N2CCOCC2)c1 the results were MRP-1 activ 0.
Screening O=C(Nc1nccs1)c1cc(S(=O)(=O)N2CCOCC2)ccc1Cl returned CYP2C19 act 0.9, CYP2C9 inhib 5, MRP-1 activ -1, CYP2C19 inhib 6, MRP reversal -7 and CYP2C9 act 1.
For O=C1c2ccccc2NC2CCCCC12 (centres undefined) the results were CYP2C19 act 1, CYP2C9 inhib -411, MRP-1 activ -3, CYP2C19 inhib 1, MRP reversal -5 and CYP2C9 act 5.1*.
Cc1nc2c(=O)[nH]c(=S)n(C)c2nc1C was read as MRP-1 activ -3.
COc1ccc(CN2CCNC(=O)C2CC(=O)O)c(OC)c1 (centres undefined) was read as CYP2C19 act 1.1, CYP2C9 inhib 26, MRP-1 activ 1, CYP2C19 inhib -11, MRP reversal -6 and CYP2C9 act 0.7.
For Cn1c(C2=C(O)CN(c3ccc4c(c3)OCCO4)C2=N)nc2ccccc21 the results were CYP2C19 act 0.8, CYP2C9 inhib 0, MRP-1 activ -2, CYP2C19 inhib 16, MRP reversal 11 and CYP2C9 act 1.
Screening COc1ccc(C(=O)N2CCCC(c3nc(-c4cc(OC)c(OC)c(OC)c4)no3)C2)cc1 (centres undefined) returned CYP2C19 act 0.7, CYP2C9 inhib 66*, MRP-1 activ -1, CYP2C19 inhib 31, MRP reversal -13 and CYP2C9 act 0.3.
CC1=C(C(=O)Nc2ccccc2)C(c2ccc3c(c2)OCO3)C2=C(CCCC2=O)N1 (centres undefined) was read as CYP2C19 act 0.3, CYP2C9 inhib 53*, MRP-1 activ -1, CYP2C19 inhib 66*, MRP reversal -4 and CYP2C9 act 0.5.
Cc1ccc(-n2cc(C(C)(C)C)[nH]c2=S)cc1 was read as CYP2C19 act 0.4, CYP2C9 inhib -36, MRP-1 activ 1, CYP2C19 inhib 60*, MRP reversal -5 and CYP2C9 act 1.4.
CCOC(=O)c1c(-c2ccccc2)csc1NC(=O)c1cccc(N2C(=O)CCC2=O)c1 was read as CYP2C19 act 0.6, CYP2C9 inhib 84*, MRP-1 activ -1, CYP2C19 inhib 45 and CYP2C9 act 0.2.
`CCOc1ccccc1CN(Cc1ccco1)S(=O)(=O)c1ccc(-n2cnnn2)c(OC)c1` gave CYP2C19 act 0.1, CYP2C9 inhib 68*, MRP-1 activ -2, CYP2C19 inhib 94* and CYP2C9 act 0.3.
Screening Cc1ccc(NC(=O)C(=O)Nc2ccccn2)cc1 returned MRP-1 activ 2.
`CC(C)NC(C(=O)Nc1cc(Cl)cc(Cl)c1)c1ccccc1` (centres undefined) gave CYP2C19 act 0.3, CYP2C9 inhib 72*, MRP-1 activ -2, CYP2C19 inhib 71* and CYP2C9 act 0.3.
Screening COC(=O)c1ccc(NC(=O)CCS(=O)(=O)c2ccc(Br)s2)cc1 returned CYP2C19 act 0.8, CYP2C9 inhib 61*, MRP-1 activ -2, CYP2C19 inhib 21, MRP reversal 19 and CYP2C9 act 0.4.
Screening Cc1cc(C(F)(F)F)nc(SCC(=O)Nc2ccccc2)n1 returned CYP2C19 act 0.1, CYP2C9 inhib -14, MRP-1 activ 2, CYP2C19 inhib 91*, MRP reversal 12 and CYP2C9 act 1.1.
For Nc1nc(=S)[nH]c2c1C1(CCCCC1)Cc1ccccc1-2 the results were MRP-1 activ -3.
Screening Cc1nc2[nH]c(=O)c3c(n2n1)NC1=C(C(=O)CC(C)(C)C1)C3c1ccc(F)cc1 (centres undefined) returned CYP2C19 act 1.1, CYP2C9 inhib -5, MRP-1 activ -1, CYP2C19 inhib -9, MRP reversal -5 and CYP2C9 act 1.
Cc1ccccc1OCCSc1nnc(-c2ccncc2)n1C was read as CYP2C19 act 0, CYP2C9 inhib 86*, MRP-1 activ 0, CYP2C19 inhib 97*, MRP reversal 2 and CYP2C9 act 0.1.
For Cc1nn(Cc2ccc(Cl)cc2)c(C)c1NC(=O)C1CC=CCC1C(=O)O (centres undefined) the results were CYP2C19 act 0.6, CYP2C9 inhib -12, MRP-1 activ -1, CYP2C19 inhib 39, MRP reversal -3 and CYP2C9 act 1.1.
For COc1ccc(NC(=S)N2CCNC(=O)C2CC(=O)Nc2ccc(C)cc2)cc1 (centres undefined) the results were MRP-1 activ -1.
Cc1nc2ccc(S(=O)(=O)NCC(=O)N3CCCC(C)C3)cc2s1 (centres undefined) was read as CYP2C19 act 0.7, CYP2C9 inhib -2, MRP-1 activ 1, CYP2C19 inhib 30, MRP reversal -5 and CYP2C9 act 1.
For O=C1CC(c2cccc(Cl)c2)CC(O)=C1C=Nc1cccc(Cl)c1 (centres undefined) the results were MRP-1 activ 0.
`Cn1ccnc1C(O)(c1nnc(-c2ccccc2)o1)C(F)(F)F` (centres undefined) gave CYP2C19 act 1.1, CYP2C9 inhib -4, MRP-1 activ -3, CYP2C19 inhib -8 and CYP2C9 act 1.
`Cc1nc(SCC(=O)N(C)Cc2ccco2)c2c(C)c(C)sc2n1` gave CYP2C19 act 0.3, CYP2C9 inhib 88*, MRP-1 activ -2, CYP2C19 inhib 68*, MRP reversal -5 and CYP2C9 act 0.1.
`COc1cccc(-c2cc(C(=O)Nc3cccc(O)c3)no2)c1` gave CYP2C19 act 1.1, CYP2C9 inhib -130, MRP-1 activ -3, CYP2C19 inhib -7 and CYP2C9 act 2.3*.
Cc1cccc(C)c1OCCn1nc(C(=O)O)c2ccccc2c1=O was read as CYP2C19 act 0.7, CYP2C9 inhib 1, MRP-1 activ -2, CYP2C19 inhib 28, MRP reversal 1 and CYP2C9 act 1.
For Cc1cc(C)nc(N2CCCC(C(=O)NCc3ccccc3)C2)n1 (centres undefined) the results were MRP-1 activ -1 and MRP reversal -27.
